Screening data from PubChem.
A selection: hits, their analogues and other compounds. The true share with any hit is near 4.7%.
ALR inh = human ALR oxidase inhibition via reduced H2O2; P55789; purified ALR, DTT oxidation, H2O2 HRP-luminol luminescence; inhibition, % (test concentration not listed); 290,000 compounds, 3.8% hits; AID 485317;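 active = mean replicate inhibition above about 79%, with every replicate also reaching it, limit read from the data; inconclusive = only one of the two criteria met; inactive = mean below limit and not every replicate reaching it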
MLLE-PAM2 inh = blocks PAM2 peptide binding to the PABP1 MLLE domain | inhibition, % at 20 µM | P11940 | GST-MLLE / FITC-PAM2 fluorescence polarization | 360,000 compounds, 0.36% hits; in the data active = inhibition above about 35%, passing the limit was not always enough
Target sequence (P11940 whole entry, looked up, the tested form may be a part): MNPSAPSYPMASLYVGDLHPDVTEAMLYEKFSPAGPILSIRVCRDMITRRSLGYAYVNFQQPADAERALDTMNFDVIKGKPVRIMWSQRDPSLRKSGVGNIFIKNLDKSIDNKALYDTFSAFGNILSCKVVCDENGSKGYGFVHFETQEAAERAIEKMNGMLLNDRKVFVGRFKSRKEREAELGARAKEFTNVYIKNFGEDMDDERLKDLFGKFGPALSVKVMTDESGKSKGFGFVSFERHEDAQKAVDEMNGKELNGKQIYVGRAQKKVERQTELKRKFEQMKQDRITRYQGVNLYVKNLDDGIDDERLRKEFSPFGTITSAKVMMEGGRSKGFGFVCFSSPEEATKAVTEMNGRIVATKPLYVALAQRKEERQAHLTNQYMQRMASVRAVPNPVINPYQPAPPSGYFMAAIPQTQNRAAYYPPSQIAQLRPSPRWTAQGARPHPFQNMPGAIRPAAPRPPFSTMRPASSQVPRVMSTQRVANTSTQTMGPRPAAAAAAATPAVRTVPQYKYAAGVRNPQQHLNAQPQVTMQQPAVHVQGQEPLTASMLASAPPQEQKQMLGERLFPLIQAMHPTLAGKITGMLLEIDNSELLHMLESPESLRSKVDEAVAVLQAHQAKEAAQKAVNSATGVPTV
PABP polyA inh = PABP-poly(A) binding inhibition. 290,000 compounds, 1% hits. PABP-poly(A) RNA binding, fluorescence polarization. inhibition, % at 35 µM. P11940;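 note: calls also rest on retests at 20 µM and on dose response follow-up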
Efflux pump inh = blocks antifungal efflux pumps in multiplex yeast assay. S. cerevisiae Candida pump triplex, Nile Red efflux. inhibition, % at 10 µM. 330,000 compounds, 0.44% hits. AID 485275;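 active = plate passing quality check with inhibition over a set limit, or well fluorescence over plate mean plus 4 SD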;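 note: Nile Red retained in pooled yeast measured as flow cytometry median fluorescence; higher means more Nile Red kept so more efflux inhibition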
eIF4H inh = inhibitors of RNA binding by human eIF4H; inhibition, % at 35 µM; 290,000 compounds, 0.94% hits; eIF4H fluorescence polarization binding assay; Q15056;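 note: calls also rest on retests at 20 µM and on dose response follow-up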
SUMO HTRF inh = blocks human SUMOylation mediated by UBC9; 290,000 compounds, 0.36% hits; AID 2006; P63279; inhibition, % at 35 µM; HTRF SUMOylation assay, SAE1/SAE2 + UBC9, in vitro; in the data active = inhibition above about 50%, passing the limit was not always enough; inconclusive = no clear call, values can overlap the other calls
Of the large screens only hits and unclear results are named; the others gave an inactive call; ! = not confirmed by another sample. Unless noted, the rule behind the calls is not given here.

O=C(CSc1nnnn1-c1ccccc1)NC(=O)NCc1ccco1	none
COc1ccccc1Nc1c2ccccc2nc2ccccc12	ALR inh 99
CCOc1cc(/C=C2/NC(=O)N(CC(=O)Nc3cccc(C)c3)C2=O)ccc1O	none
Cc1cc(/C=N/NC(N)=S)c(C)n1-c1ccc(Cl)c(Cl)c1	none
COc1ccc(NC(=O)COC(=O)Cn2nnc3ccccc32)cc1	none
N#C/C(=N\Nc1cccc(C(F)(F)F)c1)C(=O)c1csc(-c2cccnc2)n1	ALR inh 97
COc1cc(OC)c(NC(=O)c2ccc3c(SCC(=O)O)c4c(nc3c2)CCCC4)cc1Cl	PABP polyA inh 12, eIF4H inh 81
COCCCNC(=S)N/N=C/c1ccc(N(C)C)cc1	ALR inh 98
COc1ccccc1N1CCN(C(=O)c2cc(=O)c3ccc(C)cc3o2)CC1	ALR inh 98.9
CCn1c(SCC(=O)Nc2ccc(N3CCOCC3)cc2)nnc1-c1ccc(OC)cc1	none
c1ccc(-c2nc(CSc3n[nH]c(-c4cccs4)n3)cs2)cc1	ALR inh 97.8
O=C(O)c1ccccc1-c1ccccc1C(=O)Nc1ccc2c(c1)CCC2	none
O=C(COC(=O)c1cc(=O)[nH]c2ccccc12)NCCc1ccccc1	none (no result: PABP polyA inh, eIF4H inh, SUMO HTRF inh)
Cc1ccc(CNc2ccc(N3CCOCC3)cc2)s1	none (no result: ALR inh)
COC(=O)c1c(-c2ccco2)csc1NC(=O)C1CC=CCC1C(=O)O (stereo unspecified)	PABP polyA inh 68, eIF4H inh 85
Oc1ccc(-c2csc(Nc3ccccn3)n2)c(O)c1	ALR inh 92.9
CN(C)C(=O)c1ccc(NC(=O)c2cccc(S(=O)(=O)N3CCCc4ccccc43)c2)cc1	ALR inh 98.4 (no result: PABP polyA inh, eIF4H inh, SUMO HTRF inh)
O=C(Cn1c(=O)n(Cc2ccco2)c(=O)c2c3c(sc21)CCCCC3)Nc1ccccc1	PABP polyA inh 56.1, eIF4H inh 78.1
CCOC(=O)Cc1csc(NC(=O)c2ccc(C)c(S(=O)(=O)N3CCOCC3)c2)n1	none (no result: ALR inh, PABP polyA inh, eIF4H inh, SUMO HTRF inh)
CCCCC(=O)N(C)c1c(C)nc2ccc(C(=O)N(CC)CCN(C)C)cn12	none (no result: ALR inh, PABP polyA inh, Efflux pump inh, eIF4H inh, SUMO HTRF inh)
O=C(NC1(O)C(=O)c2ccccc2C1=O)c1ccc(C(F)(F)F)cc1	SUMO HTRF inh 90
O=C(NCc1ccco1)Nc1nnc([C@H]2C[C@H](O)[C@@H](CO)O2)s1	none (no result: ALR inh, PABP polyA inh, Efflux pump inh, eIF4H inh, SUMO HTRF inh)
Cc1cc(Cl)cc2sc(=S)[nH]c12	none (no result: ALR inh, PABP polyA inh, Efflux pump inh, eIF4H inh, SUMO HTRF inh)
O=C(NCc1ccco1)c1ccc(COc2ccccc2Cl)cc1	ALR inh 99
O=C(NCC1CCCO1)c1ccc2c(c1)N(Cc1ccc(Cl)cc1)CCS2 (stereo unspecified)	none (no result: ALR inh, PABP polyA inh, Efflux pump inh, eIF4H inh, SUMO HTRF inh)
O=C(Cc1c(F)cccc1Cl)OCC(=O)c1ccc[nH]1	none (no result: PABP polyA inh, eIF4H inh, SUMO HTRF inh)
Cc1noc(C)c1COC(=O)c1csc2c1CCC(C)C2 (stereo unspecified)	none (no result: PABP polyA inh, eIF4H inh, SUMO HTRF inh)
CCN(CC)CC#CC(O)(c1ccccc1)c1ccccc1	none
CN(Cc1cccc(Cl)c1Cl)C(=O)c1cc(S(=O)(=O)N2CCOCC2)ccc1F	none (no result: PABP polyA inh, eIF4H inh, SUMO HTRF inh)
Cn1c(Sc2ccc(C(=O)O)cc2[N+](=O)[O-])nnc1-c1ccccc1	none
CN(C)c1ccc(N2CC(C)(C)C2=O)cc1	ALR inh 99.1
Cc1ccc(-n2sc3ccccc3c2=O)cc1	none
O=C1c2ccccc2C(=O)c2c(Nc3ccc(CCO)cc3)ccc(O)c21	none
COc1cc(/C=C2\SC(=S)N(NC(=O)c3ccncc3)C2=O)ccc1O	ALR inh 99
N#CCC(=O)Nc1ccc(C(=O)NCc2ccccn2)cc1	ALR inh 99
N#C/C(=C\c1ccccc1[N+](=O)[O-])C(=O)NC1CCCCC1	MLLE-PAM2 inh 54.7
CCN1CCn2c3c(c4cc(C)ccc42)CCCC31 (stereo unspecified)	ALR inh 98
CCCCc1c(O)nc(SCC(=O)Nc2ccc(C)cc2)n(-c2ccc(OC)cc2)c1=O	ALR inh 98.8 (no result: PABP polyA inh, eIF4H inh, SUMO HTRF inh)
CC1=CC(C)(C)N2C(=O)C(=Nc3ccc(O)cc3)c3cccc1c32	ALR inh 96.9
O=C(NCCc1ccccn1)/C(=C/c1ccco1)NC(=O)c1ccccc1	none (no result: ALR inh)
CC/C(=N\NS(=O)(=O)c1ccc(C)cc1)c1ccco1	ALR inh 98
S=C(NCc1ccncc1)Nc1ccc(Br)cc1Cl	none
CCN1C=C(C(C)=O)C(=O)CC1	none (no result: ALR inh, PABP polyA inh, Efflux pump inh, eIF4H inh, SUMO HTRF inh)
C/C(=N\Nc1nc2ccccc2[nH]1)c1ccc2c(c1)OCCO2	ALR inh 99
CC(C)(C)c1[nH]c2ccccc2c1/C=N/O	ALR inh 99
COc1cc(NC(=O)c2ccc3c(SCC(=O)O)c4c(nc3c2)CCCC4)cc(OC)c1OC	ALR inh 97
O=C(Nc1cc(-c2nc3ncccc3o2)ccc1Cl)c1ccc([N+](=O)[O-])o1	none (no result: ALR inh)
CCOC(=O)C1=CCC(c2ccc(Cl)cc2)N(S(=O)(=O)c2ccc(C)cc2)C1 (stereo unspecified)	none (no result: ALR inh, PABP polyA inh, Efflux pump inh, eIF4H inh, SUMO HTRF inh)
COCCn1c(SCC(=O)Nc2ccc(C(N)=O)cc2)nc2c([nH]c3ccccc32)c1=O	ALR inh 99.3
O=S(=O)(c1ccc(-c2csc(-c3cccnc3)n2)cc1)N1CCCC1	ALR inh 96.6
Cc1ccccc1OCC(=O)Nc1ccncc1	ALR inh 99.1
CCOC(=O)C1=C(C)N(C)C(=O)NC1c1cc2c(cc1[N+](=O)[O-])OCO2 (stereo unspecified)	PABP polyA inh 13, eIF4H inh 93
O=C(COC(=O)COc1ccccc1)Nc1ncc([N+](=O)[O-])s1	ALR inh 96 (no result: PABP polyA inh, eIF4H inh, SUMO HTRF inh)
C=CCSc1nc(N2CCOCC2)c2c(c1C#N)CC(C)(C)N(C)C2	PABP polyA inh 23.8, eIF4H inh 50.1 (no result: ALR inh)
CCOc1ccc(NC(=O)C(C)Sc2nnnn2C)cc1 (stereo unspecified)	none
CCCN=C1N(C)C[C@@H]2[C@@H]3C(=O)N(C)C(=O)[C@@H]3[C@](Cc3ccccc3)(C(=O)OC)N12	none (no result: ALR inh, PABP polyA inh, eIF4H inh, SUMO HTRF inh)
COc1ccc2ccc(OCC(=O)NCC3CCCO3)cc2c1 (stereo unspecified)	none (no result: ALR inh, PABP polyA inh, Efflux pump inh, eIF4H inh, SUMO HTRF inh)
CC(C)(C)OC(=O)C(Cc1ccc(OC(C)(C)C)cc1)NC(=O)CNC(=O)CNC(=O)OCc1ccccc1 (stereo unspecified)	eIF4H inh active
CN1Cc2c(N3CCOCC3)nc(SCc3ccccc3)c(C#N)c2CC1(C)C	MLLE-PAM2 inh 39.5, PABP polyA inh inconclusive, eIF4H inh inconclusive
CN(C)c1ccc2c3c(ccc(N(C)C)c13)C(=O)OC2	ALR inh 79.8
COc1ccc(C(C#N)CC(=O)c2ccc(OC)c(OCc3ccccc3)c2)cc1OC (stereo unspecified)	none (no result: ALR inh, PABP polyA inh, Efflux pump inh, eIF4H inh, SUMO HTRF inh)
OCc1ccccc1-c1cnc2cccnn12	none (no result: ALR inh, PABP polyA inh, Efflux pump inh, eIF4H inh, SUMO HTRF inh)
COc1ccc(N2CCN(C(CNC(=O)C(C)C)c3ccc4c(c3)OCO4)CC2)cc1 (stereo unspecified)	ALR inh 86
O=C(NCc1n[nH]c(=S)n1-c1ccc(F)cc1)c1ccc(S(=O)(=O)N2CCOCC2)cc1	none
CCOC1=C/C(=C/c2c(N)n3nc(CC(=O)N4CCCC4)sc3nc2=O)C=CC1=O	ALR inh 99
Cc1c2cc(O)c(=O)cc-2oc2cc(O)c(O)cc12	ALR inh 93.2, Efflux pump inh 1.0, SUMO HTRF inh 91.9!
C=CCn1c(NCc2ccc(N(C)C)cc2)nc2ccccc21	ALR inh 99
